# Hits are enriched below; roughly 12% of the tested compounds scored in any of these assays.
# JMJD2A Tudor: JMJD2A Tudor domain (human) inhibition; AlphaScreen JMJD2A-Tudor / H3K4me3 peptide binding; 4.4% of 390,000 active; Potency, µM (highest dose often 114 µM), for inactives: at the top dose activity change, negative = inhibition, most hits filed as inhibitors; O75164; AID 504339; further: on the % scale 0 is the no-effect control and ±100 the full control effect; nearly all actives have a fitted effect of over 50% in size
# Target sequence (O75164 whole entry, looked up, the tested form may be a part): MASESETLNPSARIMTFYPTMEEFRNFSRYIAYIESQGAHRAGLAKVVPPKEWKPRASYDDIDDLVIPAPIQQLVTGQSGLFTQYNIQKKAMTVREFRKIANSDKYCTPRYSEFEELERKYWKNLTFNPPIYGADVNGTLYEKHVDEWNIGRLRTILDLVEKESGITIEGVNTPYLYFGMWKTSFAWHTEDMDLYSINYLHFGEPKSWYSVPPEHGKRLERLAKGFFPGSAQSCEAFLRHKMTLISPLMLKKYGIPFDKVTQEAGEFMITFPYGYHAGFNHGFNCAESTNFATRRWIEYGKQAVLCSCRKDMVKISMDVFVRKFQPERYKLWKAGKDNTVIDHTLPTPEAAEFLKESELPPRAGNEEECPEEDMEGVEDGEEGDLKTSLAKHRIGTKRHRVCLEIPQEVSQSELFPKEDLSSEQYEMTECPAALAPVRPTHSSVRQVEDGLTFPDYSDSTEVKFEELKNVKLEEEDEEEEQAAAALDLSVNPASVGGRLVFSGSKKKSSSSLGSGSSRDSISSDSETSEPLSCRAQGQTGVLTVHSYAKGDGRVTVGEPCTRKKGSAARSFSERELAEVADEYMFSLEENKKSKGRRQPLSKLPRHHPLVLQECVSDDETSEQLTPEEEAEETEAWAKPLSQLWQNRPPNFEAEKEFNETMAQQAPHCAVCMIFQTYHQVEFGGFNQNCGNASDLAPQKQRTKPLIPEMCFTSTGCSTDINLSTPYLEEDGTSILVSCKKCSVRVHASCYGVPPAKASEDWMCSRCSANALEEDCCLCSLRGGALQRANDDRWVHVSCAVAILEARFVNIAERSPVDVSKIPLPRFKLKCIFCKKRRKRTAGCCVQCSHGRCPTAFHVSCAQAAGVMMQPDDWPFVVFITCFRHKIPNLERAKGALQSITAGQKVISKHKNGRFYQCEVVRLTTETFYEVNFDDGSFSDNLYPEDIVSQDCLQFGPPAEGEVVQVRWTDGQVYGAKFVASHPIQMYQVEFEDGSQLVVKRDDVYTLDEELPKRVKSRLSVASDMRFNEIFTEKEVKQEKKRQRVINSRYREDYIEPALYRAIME
# G9a inh: inhibitors of human histone lysine methyltransferase G9a; G9a H3K9 monomethylation, AlphaScreen, 2 h; Potency, µM (highest dose often 102 µM), without a hit: at the highest dose activity, negative = inhibition, usual class: inhibitors; 8.8% of 350,000 active; further: on the % scale 0 is the no-effect control and ±100 the full control effect; nearly all actives have a fitted effect of over 75% in size
#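 Enzyme 20 nM + cpd, 15 min RT; add b-H3K9 pep 500 nM / SAM 20 uM; 2 h RT; anti-H3K9me1 Ab 0.5 ug/mL + SA donor / anti-rabbit acceptor beads 20 ug/mL each, 10 min; AlphaScreen read.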
# PLK1 PBD inh: PLK1 (human) polo-box domain binding inhibition; P53350; Plk1 PBD binding of FITC phosphopeptide, fluorescence polarization; Potency, µM, for inactives: max response, negative = inhibition, most hits filed as inhibitors; 2.8% of 360,000 active; further: series mostly up to about 57 µM; on the % scale 0 is the no-effect control and ±100 the full control effect; nearly all actives have a fitted effect of over 65% in size
# Sfp inh: blocks B. subtilis Sfp PPTase activity | Q9F4F7 | Biochemical Sfp PPTase activity, qHTS | Potency, µM, without a hit: largest response in the series, negative = inhibition, usual class: inhibitors | 3.5% of 310,000 active;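 further: the enzyme is Sfp with the accession as filed and its product quenches rhodamine fluorescence; 0% = enzyme reaction without inhibitor and -100% = no enzyme wells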
#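 Compounds were incubated with enzyme (final 15 nM) for 15 min at room temperature before substrate addition started the reaction. Fluorescence at 525 nm excitation, 598 nm emission was recorded immediately and after 30 minutes.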
# HP1b binding inh: blocks HP1-beta chromodomain binding to methylated histone tails | Potency, µM (series often up to 114 µM), inactives show at the highest dose activity change, negative = inhibition, hits mostly inhibitors | P83916 | 0.56% of 390,000 active | AID 540317 | AlphaScreen HP1-beta / biotin-H3K9me3 peptide binding; further: nearly all actives have a fitted effect of over 70% in size
#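 Compound inhibition of the preformed complex between 50 nM HP1-beta and 50 nM biotinylated H3K9me3 peptide was read by AlphaScreen. Buffer was PBS pH 7.4 with 0.01% Tween-20. Incubations ran 30 min at room temperature, with 10 ug/mL donor/acceptor beads.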
# BAZ2B inh: inhibitors of human BAZ2B bromodomain; 4.4% of 360,000 active; AlphaScreen BAZ2B-H3K14Ac peptide displacement; Potency, µM (doses to about 114 µM), inactives show top-dose activity change, negative = inhibition, actives largely listed as inhibitors; Q9UIF8; further: on the % scale 0 is the no-effect control and ±100 the full control effect; nearly all actives have a fitted effect of over 60% in size
#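 AlphaScreen displacement of biotin-H3(5-23)K14Ac peptide (50 nM final) from BAZ2B (50 nM final) in PBS pH 7.4, 0.01% Tween-20; complex preformed 30 min RT, then compounds (top 110 uM) 30 min RT, beads 20 min dark.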
# Active calls of the source: *; ? = inconclusive; nt = no result shown; ! = repeats disagree; [ ] = another dose, or the depositor's remark. The call rests on the fitted dose curve; in most records, active means well fitted curve in the direction sought with a large enough effect; inconclusive means small, poorly fitted or top-dose-only effect, or another doubt; inactive means no such curve, though single readings can be large; an effect the other way counts as inactive or inconclusive. Potency means the concentration at half of the fitted maximal effect.
SMILES,JMJD2A Tudor,G9a inh,PLK1 PBD inh,Sfp inh,HP1b binding inh,BAZ2B inh
CCOC(=O)/C(C#N)=N/Nc1ccc(S(=O)(=O)N2CCc3ccccc32)cc1,?,?,-1.7%,14.2%,?,?
COc1ccc2c(c1)C(=O)[C@@H](OC(=O)Nc1cc(OC)c(OC)c(OC)c1)[C@H](c1ccc(OC)c(Br)c1)O2,nt,nt,nt,-6.1%,nt,nt
CCN(CC)S(=O)(=O)c1ccc2c(c1)N(CC(=O)N1CCN(c3cccc(OC)c3)CC1)C(=O)CO2,-7.1%,2.3%[59 µM],nt,nt,48.8%,0.5%
O=S(=O)(c1ccc(F)cc1)N1CCC(N2CCCC2)CC1,20µM*,?,-8.8%,-9.1%,?,?
COc1cc(OC)c2c(O)c3c(c(-c4c5c(c(O)c6c(OC)cc(OC)cc46)CO[C@@H](C)[C@H]5O)c2c1)[C@H](O)[C@H](C)OC3,50.1µM*,8.6%[12.7 µM],21.2µM*,?,?,44.7µM*
Cc1ccc(CNC(=O)c2sc3nc4n(c(=O)c3c2C)CCCC4)cc1,?,?,nt,nt,20.8%,50.1µM*
COc1ccc(/C=C2\OC(=S)N(C)C2=O)cc1,-8.7%,?,-3.6%,?,6.5%,-10.8%
O=C(CCC1N=C2c3ccccc3N=C(SCc3ccc(Cl)cc3)N2C1=O)NC1CCCCC1 (stereo unspecified),-19.1%,3.9%[59 µM],nt,nt,11.5%,-1.3%
CCCc1cc(=O)oc2cc(C)cc(OCC(=O)NCc3ccncc3)c12,-2.8%,18.9%,2.2%,20.9%,38.4%,-3.9%
COC(=O)c1cc(N2CCN(C)CC2)nc2ccccc12,-22.1%,11.2µM*,-21.4%,4.3%,57.6%,?
CCN(CC(=O)Nc1ccc2c(c1)OCCO2)C(=O)/C=C/c1cc(Br)ccc1OC,nt,nt,-1.6%,nt,nt,nt
CCOC(=O)COc1ccc(C2CC(C)=NN2c2ccccc2)cc1 (stereo unspecified),-34.5%,?,6.3%,3.4%,32.9%,-30.6%
CCC(=O)C1=C(c2ccc(F)cc2)N(C(=O)CC)n2c(nnc2C2CCCCC2)S1,32.8%,12.4%[59 µM],nt,nt,65.3%,-6.2%
COc1cccc(C2C(C(=O)c3cc4ccccc4o3)=C(O)C(=O)N2c2cc(C)on2)c1 (stereo unspecified),-24.0%,44.7µM*,-8.3%,22.7%,1.8%[57 µM],-2.4%
O=C1CCCCC/C1=N/Nc1ccc(OCc2ccccc2)cc1,?,31.6µM*,-2.4%,-8.7%,14.4%,?
COc1cc(-c2nc(-c3ccccc3)c(-c3cccs3)[nH]2)cc(OC)c1O,44.7µM*,-6.4%[12.7 µM],-4.0%,1.3%,?,50.1µM*
O=C(Nc1cc(-c2nc3ccccc3o2)ccc1Cl)c1sc2c([N+](=O)[O-])cccc2c1Cl,-28.4%,21.1%[59 µM],nt,nt,37.9%,-29.0%
Cc1ccc2[nH]c(C)c(CC(=O)NCc3ccccc3)c2c1,?,6.9%,-17.3%,0.3%,7.3%,-33.5%
O=C(CC1N=C2c3ccccc3N=C(SCC(=O)Nc3ccccc3F)N2C1=O)NCc1cccs1 (stereo unspecified),-25.7%,14.1µM*,nt,nt,-3.8%,?
COc1ccc(-n2c(C)c([N+](=O)[O-])c3ccc(O)c(CN(C)C)c32)cc1,-31.2%,?,-1.9%,5.9%,-8.9%,-32.1%
Cc1ccccc1CNC(=O)Cn1ccc2cc(S(=O)(=O)N3CCCCC3)ccc21,-14.8%,-30.9%[59 µM],nt,nt,20.3%,-26.4%
Cc1nc(C)c(CCNC(=O)c2cccc(Cl)c2)s1,2.1%,79.4µM*,-9.6%,-1.8%,17.8%,10.2%
O=S(=O)(c1ccc(OC(F)(F)F)cc1)N1CCC(O)(c2cccc(C(F)(F)F)c2)CC1,-15.4%,-1.2%,26.7µM*,28.1%,30.1%,3.3%
Cc1ccc(CNC(=O)c2ccc(-n3c(C)cc4c3CCCC4)cc2)cc1,-27.4%,-25.2%[59 µM],nt,nt,9.6%,-11.6%
N#CCCN1CCN(C(=S)c2ccc(-c3ccc(Cl)cc3)o2)CC1,44.7µM*,?,?,20µM*,?,39.8µM*
SMILES,JMJD2A Tudor,G9a inh,PLK1 PBD inh,Sfp inh,HP1b binding inh,BAZ2B inh
COC(=O)[C@@H](NC(=O)O[C@@H]1C(=O)c2ccc(OC)cc2O[C@H]1c1ccc2c(c1)OCO2)C(C)C,nt,nt,nt,-12.2%,nt,nt
O=C(CCl)Nc1cc(-c2ccccc2)nn1-c1ccccc1,-26.1%,?,-17.4%,-10.5%,71.9%,7.3%
Nc1ccc2c(c1)ncn2CCCn1cnc2cc(N)ccc21,44.7µM*,-29.0%[59 µM],1.2%,11.0%,21.8%,79.4µM*
CC(C)CCn1c(SC(C)C#N)nc2ccccc2c1=O (stereo unspecified),45.4%[57.1 µM],nt,nt,nt,54.1%[57 µM],nt
C=CC1=C(C)C2=Cc3c(C=C)c(C)c4[n]3[Sn+2][n]3c(c(C)c(CCC(=O)O)c3=CC3=NC(=C4)C(C)=C3CCC(=O)O)=CC1=N2,nt,nt,nt,10µM*,nt,nt
COc1cccc2c1Oc1ncccc1N(C(=O)CCC(=O)NCc1ccc(C)cc1)C2,9.3%,5.62µM*!,-2.1%,14.1%,21.3%,-5.6%
CCOC(=O)c1c(C)oc2ncnc(NCCCN3CCN(c4cc(C)ccc4C)CC3)c12,?,?,nt,nt,2.5%,?
Cc1ccc(C(=O)c2c(NC(=O)c3cccnc3)sc3c2CCCC3)cc1,56.2µM*,?,-3.9%,?,-31.3%,?
O=C(c1nc(-c2ccccc2)n(-c2ccccc2)n1)N1CCN(S(=O)(=O)c2ccccc2)CC1,70.8µM*,?,?,-6.4%,-14.6%,?
Cc1c(Br)c([N+](=O)[O-])nn1CC(=O)NCc1cccnc1,-15.1%,-2.0%,-3.6%,7.0%,30.8%,4.4%
COC(=O)c1cc(S(=O)(=O)N2CCCCC2)c[nH]1,44.7µM*,19.7%[59 µM],-3.2%,16.9%,?,-24.5%
CCn1c(=S)[nH]c2cc(S(=O)(=O)N3CCCCC3)ccc21,79.4µM*,?,26.7µM*,-17.8%,-22.0%,3.8%
O=C(Nc1ccc(Br)cn1)c1cccc(C(=O)Nc2ccc(Br)cn2)c1,89.1µM*,20.1%,-14.5%,1.7%,62.7%,-1.1%
Cc1cccc(-c2nnc(NC(=O)c3ccc(Cl)cc3)o2)c1,-3.7%,8.91µM*,-18.6%,15.7%,21.8%,8.7%
COc1ccccc1-c1nccc(N2CCN(C)CC2)n1,nt,6.2%[0.501 µM],nt,16.8%,nt,nt
O=C(Cc1cccc2ccccc12)Nc1ccc(O)cc1C(=O)O,-26.9%[57.1 µM],70.8µM*,26.7µM*,0.8%,0.5%,-10.4%
OCCN1CCN(C(=S)c2ccc(Br)cc2)CC1,-9.7%,22.4µM*,6.7µM*,31.6µM*,0.2%,-2.0%
Cc1cc(=O)n2[nH]c(-c3ccco3)nc2n1,-11.9%,-17.3%[59 µM],-7.0%,-14.5%,41.8%,-0.4%
CCNC(=S)N1CCN(CC)CC1,3.16µM*,25.1µM*,-21.4%,-17.0%,?,56.2µM*

# Source: PubChem (National Center for Advancing Translational Sciences (NCATS))
